Our source for the growth inhibition values is PubChem BioAssay (NCI).

Compounds without any hit were thinned out: in the full panel of roughly 79,000, 15% have a hit. A number with no mark means an inactive call. Calls of active or inactive are those of the source. Rule as the data show it: active = growth inhibition above about 70%; inactive = the rest.

The nature of test [1]: NCI Yeast Anticancer Drug Screen. Data for the rad50 strain (AID 155).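 Also: 0% = growth of vehicle-only cultures of the same strain.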 Particulars: S. cerevisiae rad50 strain growth inhibition; at 50.0 µM; active compounds read high. The procedure, abridged: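 Genetically altered yeast (DNA repair pathway); compound treatment; growth inhibition vs vehicle ctrl.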
Test [2] can be described thus: NCI Yeast Anticancer Drug Screen. Data for the mec2-1 strain (AID 157). Particulars: S. cerevisiae mec2-1 strain, at 50.0 µM, active compounds read high. The procedure, abridged: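 Each compound was tested on mec2-1 yeast, a strain altered in DNA damage repair or cell cycle control. Growth inhibition is reported relative to vehicle.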
The nature of test [3]: NCI Yeast Anticancer Drug Screen. Data for the sgs1 mgt1 strain (AID 161).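 Also: 0% = growth of cultures given vehicle only.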 Particulars: S. cerevisiae sgs1 mgt1 strain, at 50.0 µM, active compounds read high. The essentials:
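Genetically altered yeast, compound exposure, growth inhibition relative to vehicle.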

Test [4] is described as follows: NCI Yeast Anticancer Drug Screen. Data for the cln2 rad14 strain (AID 165).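 Also: 0% = growth equal to vehicle treated cultures.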 As to conditions: S. cerevisiae cln2 rad14 strain, at 50.0 µM, active compounds read high. The essentials: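 Test compounds were added to cln2 rad14 yeast cultures; inhibition of growth was then determined by comparison with vehicle treatment.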
Test [5] in a line: NCI Yeast Anticancer Drug Screen. Data for the bub3 strain (AID 167). Particulars: S. cerevisiae bub3 mutant strain, at 50.0 µM, active compounds read high. The procedure, abridged: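 Yeast carrying a defined mutation is treated with each compound, and growth is compared with that of vehicle-exposed cells to give inhibition.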
Test [6] is described as follows: NCI Yeast Anticancer Drug Screen. Data for the mlh1 rad18 strain (AID 175). Particulars: S. cerevisiae mlh1 rad18 strain growth inhibition; at 50.0 µM; active compounds read high. The procedure, abridged: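 Inhibition values reflect reduced growth of mutant yeast versus vehicle-treated controls following compound exposure; the mutations affect DNA damage repair.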

`COC(=O)c1nc(N)[nH]c(=O)c1-c1ccc(Cl)cc1`: the growth inhibition was -9.5% in test [1]; -21.9% in test [2]; -10.9% in test [3]; 14.8% in test [4]; -12.7% in test [5]; -47.8% in test [6].
As for `CC(=O)OC1C=C(C=O)C(O)(C=O)C2(C)CCCC(C)(C)C12` (stereo unspecified), the growth inhibition in test [1] is -20.2%; in test [2], -29.5%; in test [3] it was -18.6%; in test [4], 7.95%; in test [5], 8.65%; in test [6] it was -17.6%.
For the compound `Nc1cc(C(=O)O)ccc1Cl`, the growth inhibition is -9.7% in test [1]; -8.1% in test [2]; -18.9% in test [3]; -88.8% in test [4]; -12.2% in test [5]; -5.4% in test [6].
With `CCSC(SCC)C(NC(C)=O)C(O)C(O)COC(=O)c1ccccc1` (stereo unspecified), the growth inhibition in test [1] is 6.05%; in test [2] it was 17.3%; in test [3], 17.4%; in test [4] it was 12%; in test [5] it was 1.35%; in test [6] it was 25.2%.
For `COc1cc(Nc2nc3ccc(C(F)(F)F)cc3nc2-c2ccccc2)cc(OC)c1OC`, the growth inhibition in test [1] is 0.05%; in test [2], 4.2%; in test [3], -36%; in test [4], -12.2%; in test [5] it was -9.3%; in test [6], -22.9%.
In the case of `CCOc1ccccc1NC(=O)C(=O)C(c1ccccc1)S(=O)(=O)Cc1ccccc1` (stereo unspecified), the growth inhibition was -1% in test [1]; -12.5% in test [2]; -10.1% in test [3]; 5.45% in test [4]; -7.35% in test [5]; -1.5% in test [6].
As to `O=C(Oc1ccc([N+](=O)[O-])cc1)C(CSC(c1ccccc1)(c1ccccc1)c1ccccc1)N1C(=O)c2ccccc2C1=O` (stereo unspecified), the growth inhibition in test [1] was 61.8%; in test [2] it was 46.7%; in test [3], 44.5%; in test [4] it was 58.7%; in test [5], 31.9%; in test [6] it was 52.8%.
For the compound `CC(C)(C)c1ccc(O)c(Cl)c1`, the growth inhibition in test [1] is -15.8%; in test [2] it was -7.65%; in test [3] it was -5.9%; in test [4], -7.85%; in test [5], -11.1%; in test [6], 10.2%.
Consider `CCOC(=O)C1CCCCC1NC1CCCCC1C(=O)OCC` (stereo unspecified), for which the growth inhibition in test [1] is 4.65%; in test [2], -2.35%; in test [3] it was -22.9%; in test [4], -14.2%; in test [5], -16.2%; in test [6], 8.9%.
Turning to `O=C1CSC(c2cccs2)N1CCN1C(=O)CSC1c1cccs1` (stereo unspecified), the growth inhibition in test [1] is 4.65%; in test [2], -2.1%; in test [3], -6.2%; in test [4], -6.75%; in test [5] it was 1.1%; in test [6], -0.25%.
On to `CNC(=S)N/N=C/c1nc2ccccc2c(=O)n1-c1ccc(Cl)cc1`, for which the growth inhibition in test [1] is 19.6%; in test [2], 0.75%; in test [3] it was 36.6%; in test [4], 2.55%; in test [5], -2.5%; in test [6], 10.2%.
On to `NC(=O)c1ccc2c(c1)-c1nc-2nc2[n-]c(nc3nc(nc4[n-]c(n1)c1ccc(C(N)=O)cc41)-c1ccc(C(N)=O)cc1-3)c1ccc(C(N)=O)cc21.[Co+2]`, for which the growth inhibition was -7.55% in test [1]; 4.65% in test [2]; 1.8% in test [3]; 29.2% in test [4]; 35% in test [5]; 4.35% in test [6].
For `CC(=O)c1c(C)nc(SSc2nc(C)c(C(C)=O)c(-c3ccc(Cl)cc3)c2C#N)c(C#N)c1-c1ccc(Cl)cc1`, the growth inhibition in test [1] is -30.8%; in test [2], -7.8%; in test [3], -15.9%; in test [4], 6.35%; in test [5], -26.2%; in test [6], -2.2%.
Regarding `Cc1ccc(S(=O)(=O)OCC(c2ccc(Cl)cc2)c2ccccc2Cl)cc1` (stereo unspecified), the growth inhibition in test [1] was 14.6%; in test [2], 1.9%; in test [3] it was 3.6%; in test [4], 11.4%; in test [5] it was -1.15%; in test [6], 1.85%.
Regarding `S=C1SC(=Nc2ccccc2)C(=Nc2ccccc2)N1c1ccc2ccccc2c1`, the growth inhibition was 8.2% in test [1]; 8.75% in test [2]; 28.5% in test [3]; 12.8% in test [4]; 27.9% in test [5]; 24.1% in test [6].
`CC(=O)OC1C(=O)OC(=O)C1OC(C)=O` (stereo unspecified): the growth inhibition in test [1] is 9.6%; in test [2], 0.9%; in test [3], 8.1%; in test [4], 5.25%; in test [5], 6.05%; in test [6] it was -3.85%.
With `N#Cc1nc[nH]c1C(N)=O`, the growth inhibition is -2.4% in test [1]; 0.25% in test [2]; -14.2% in test [3]; 11.8% in test [4]; 11% in test [5]; 6.25% in test [6].
`CCOC(=O)C(N)CSSCC(N)C(=O)OCC` (stereo unspecified): the growth inhibition is 5.55% in test [1]; -3.35% in test [2]; -4.4% in test [3]; -11.6% in test [4]; 8.95% in test [5]; -4.85% in test [6].
Take `CCOC(=O)c1cc(C)[nH]c1C`: the growth inhibition in test [1] is 2.65%; in test [2] it was -1.9%; in test [3], -0.55%; in test [4], -17.6%; in test [5], 23.2%; in test [6], 3.9%.
Consider `O=C(Nc1ccc(Cl)cc1)Nc1nnc(-c2ccc(-c3nnc(NC(=O)Nc4ccc(Cl)cc4)o3)cc2)o1`, for which the growth inhibition in test [1] was 28.4%; in test [2], 0.4%; in test [3], 26.4%; in test [4], -34.3%; in test [5], 18%; in test [6], 21.6%.
`CC(O)C1(O)C(O)CC(OC2c3cc4c(c(O)c3[C@@H]3C[C@@]2(C)OC32C=c3cc[nH]c3=N2)C(=O)c2cccc(O)c2C4=O)OC1C` (stereo partly specified): the growth inhibition in test [1] is 63.5%; in test [2], 41.1%; in test [3], 60%; in test [4] it was 50.4%; in test [5], 52%; in test [6] it was 67.6%.
As to `NC(=O)Cn1c(=O)[nH]c(=O)c2[nH]cnc21`, the growth inhibition is -16.9% in test [1]; -2.1% in test [2]; -10.3% in test [3]; 5.4% in test [4]; -0.4% in test [5]; 6.85% in test [6].
Turning to `O=C(COc1ccc(Cl)cc1)N(c1ccccc1)C1CCCCC1`, the growth inhibition was 95.9% (active) in test [1]; 98.3% (active) in test [2]; 97.5% (active) in test [3]; 96.2% (active) in test [4]; 95.2% (active) in test [5]; 96.9% (active) in test [6].
With `COc1cc(N)c2c(c1)SC(c1ccccc1)C(=O)N2` (stereo unspecified), the growth inhibition was -23.6% in test [1]; 4.25% in test [2]; 1% in test [3]; 14.1% in test [4]; 32.6% in test [5]; 15.7% in test [6].
Turning to `Cc1c(O)c([N+](=O)[O-])cc2c1OCOC2`, the growth inhibition is 3.8% in test [1]; 11.6% in test [2]; -3.15% in test [3]; -9.4% in test [4]; -17.5% in test [5]; 0% in test [6].
`CC(=O)CC1CCCCCC1`: the growth inhibition in test [1] was 4.3%; in test [2], 4.3%; in test [3] it was 0.45%; in test [4], -11.3%; in test [5], 2.1%; in test [6] it was 6.3%.
For `CC(C)(c1ccccc1)C(C)(C)c1nc(-c2ccccc2)cc(-c2ccccc2)n1`, the growth inhibition was -23.4% in test [1]; 4.95% in test [2]; -4.65% in test [3]; -95% in test [4]; -0.95% in test [5]; -11.8% in test [6].
For `C=C(C)C#CC(O)(C(=O)OC1CCN(C)CC1)C(C)C` (stereo unspecified), the growth inhibition in test [1] was -7.95%; in test [2] it was -14%; in test [3] it was -21.1%; in test [4] it was 7.2%; in test [5], 20.9%; in test [6], -22.1%.
With `CC(O)CN(CC(C)O)c1ccc2c(c1)Cc1ccccc1-2` (stereo unspecified), the growth inhibition was -13.2% in test [1]; -13.3% in test [2]; 13.8% in test [3]; -20.8% in test [4]; 36% in test [5]; -4.6% in test [6].
Regarding `CC(=O)Oc1ccccc1C(=O)OC(=O)c1ccccc1OC(C)=O`, the growth inhibition was 5.3% in test [1]; -10.2% in test [2]; -1.7% in test [3]; -9.85% in test [4]; 0% in test [5]; 6.75% in test [6].
In the case of `COc1c(OC2OC(CO)C(O)C(O)C2O)cc2c(c1OC)-c1ccc(OC)c(=O)cc1C(NC(C)=O)CC2` (stereo unspecified), the growth inhibition was 13.8% in test [1]; 8.75% in test [2]; 10.8% in test [3]; 11.7% in test [4]; 19% in test [5]; 20.4% in test [6].
In the case of `O=C(Nc1ccccc1Cl)Nc1cccc2ccccc12`, the growth inhibition was 15.2% in test [1]; 1.3% in test [2]; 17.8% in test [3]; -1.6% in test [4]; 4.55% in test [5]; 8.65% in test [6].
In the case of `COc1ccc(/C=C(\Cl)c2ccc(OC)cc2)cc1`, the growth inhibition in test [1] is -2.9%; in test [2], 3.8%; in test [3] it was -26.6%; in test [4], -18.1%; in test [5], 5.6%; in test [6], -26.8%.
`CN(C)c1ccc(/C=N\NC(=S)NCCCN2CCN(CCCNC(=S)N/N=C/c3ccc(N(C)C)cc3)CC2)cc1`: the growth inhibition is 36.1% in test [1]; 9.4% in test [2]; 5.45% in test [3]; 17.6% in test [4]; 1.5% in test [5]; 27.2% in test [6].
Turning to `Cc1cccc(NC(=O)Nc2cccc(Cl)c2Cl)n1`, the growth inhibition in test [1] is 15.9%; in test [2], 13.7%; in test [3] it was 13.6%; in test [4] it was 15.1%; in test [5], 23.9%; in test [6], 18.6%.
As for `Nc1ncnc(N)c1NC(=O)CCCc1ccccc1`, the growth inhibition in test [1] was 5.85%; in test [2] it was 18.6%; in test [3], -2.95%; in test [4] it was 1%; in test [5], 33.5%; in test [6], 15.9%.
